From PubChem BioAssay (NCATS) come the findings set out here.

A short description of test [1]: qHTS for differential inhibitors of proliferation of Plasmodium falciparum line W2 (AID 1883).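 Further: parasites grown with compound for 72 h before lysis and staining.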 Further: potency means the concentration at half of the fitted maximal effect. To be noted: Potency: Plasmodium falciparum W2 proliferation inhibition. Background: qHTS replaces the single test concentration by a dilution series.
Test [2] can be described thus: qHTS for differential inhibitors of proliferation of Plasmodium falciparum line HB3 (AID 1886).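 Further: parasites grown with compound for 72 h before SYBR Green readout.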 Further: potency means the concentration at half of the fitted maximal effect. Conditions: Potency: Plasmodium falciparum HB3 proliferation inhibition.
For test [3], the target named is Ferritin light chain (Equus caballus) (UniProt P02791). Kind of test: qHTS Validation Assay for Identification of Novel General Anesthetics (AID 2323). Further: series mostly up to about 77 µM. The method in brief:
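Normalized fluorescence response, scaled between free 1-AMA and 1-AMA/apoferritin complex, fitted to a four-parameter Hill equation for concentration-effect values. Binding mix: 10 uM horse-spleen apoferritin, 50% saturated 1-AMA in PBS; read 380/535 nm after 10 min.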

The target of test [4] is ATP-dependent DNA helicase Q1 (Homo sapiens) (UniProt P46063). The experiment in a line: qHTS Validation Assay for Inhibitors of RecQ-Like Dna Helicase 1 (RECQ1) (AID 2353). The method in brief: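 50 nM RECQ1T1 preincubated 15 min with compound in Tris pH 8.0 buffer with MgCl2, DTT, Tween-20 and 2.5 ug/ml poly(dI-dC); started with 200 nM TAMRA/BHQ-2 forked duplex and 2 mM ATP. Unwinding read as fluorescence (525/598 nm), two reads 2 h apart.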

A short description of test [5]: Cytometric Cell-Based qHTS for Inhibitors of the mTORC1 Signaling Pathway in MEF (Tsc2-/-, p53-/-) Cells (AID 2660).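 Further: percent of cells above a phospho-rpS6 to PI ratio cutoff in each well; series mostly up to about 38 µM.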 The essentials:
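Cells are plated, treated with compound for 24 hrs at 37 degree Celsius, then fixed, blocked and immunostained for phospho-rpS6 Ser235/236. Propidium iodide counterstain follows. Per-well % positive cells is derived from the PI-normalized phospho-S6 signal.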

Test [6] is described as follows: High Content Imaging Cell-Based qHTS for Inhibitors of the mTORC1 Signaling Pathway in MEF (Tsc2-/-, p53-/-) Cells (AID 2666).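 Further: percent of cells scored positive for phospho-rpS6 Ser235/236 immunostaining by imaging.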 The essentials:
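Read-out: % positive cells per well, with thresholds from highest- and lowest-signal wells, based on phospho-rpS6 (Ser235/236) intensity normalized to Hoechst nuclear stain. Cells: Tsc2-/-, p53-/- MEFs carrying empty vector; compound 24 hrs, 37 degree Celsius.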

Test [7] is described as follows: High Content Imaging Cell-Based qHTS for Inhibitors of the mTORC1 Signaling Pathway in MEF Cells (AID 2667).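 Further: Tsc2-/- p53-/- MEFs stably re-expressing wild-type Tsc2 exposed 24 h; series mostly up to about 38 µM.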 The method in brief:
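MEF (Tsc2-/-, p53-/-, WT Tsc2 re-expressed); cpd 24 h, 37 °C; PFA fix; Alexa-488 anti-p-rpS6 Ser235/236, PI, Hoechst; IN Cell imaging; Hoechst/Alexa-488 intensity ratio; % active cells, thresholds set from rapamycin and DMSO wells.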

Test [8] in a line: Validation screen for small molecules that induce DNA re-replication in MCF 10A normal breast cells (AID 463097). Further: nearly all actives have a fitted effect of over 60% in size. Further: potency means the concentration at half of the fitted maximal effect. The method in brief: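 Following 48 hr compound incubation (37 C, 5% CO2), MCF 10A cells receive Hoechst for 40 min at 37 C. Nuclei are then scanned (excitation 405 nm, emission 500-530 nm) for total fluorescence intensity.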
Test [9] deals with Ubiquitin carboxyl-terminal hydrolase 2 (Homo sapiens) (UniProt O75604). The experiment in a line: qHTS Validation Assay for Inhibitors of Ubiquitin-specific Protease USP2a Using CHOP2 as the Reporter (AID 463106). The method in brief:
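USP2 core (10nM final) was preincubated with compound for 30min at RT in 20mM Tris-HCl pH 8.0, 2mM CaCl2, 2mM beta-mercaptoethanol, 0.05% CHAPS. Ub-CHOP2 and reporter substrate (25nM each) were added, and fluorescence (Ex 485/Em 531nm) was read after 60min.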

Test [10] concerns the target DNA polymerase III PolC-type (Bacillus subtilis (strain 168)) (UniProt P13267). The experiment in a line: qHTS Validation Assay for the Inhibitors of DNA Replication in Gram-Positive Bacteria (AID 485295).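 Further: reconstituted holoenzyme with PolC plus beta clamp SSB and primase; PicoGreen fluorescence of double-stranded DNA made on primed circular M13 template; series mostly up to about 57 µM.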 The essentials: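 Inhibition of DNA synthesis by the reconstituted PolC holoenzyme, monitored through PicoGreen staining of dsDNA formed from ssM13Gori, dNTPs and NTPs, with compound preincubation and room-temperature reaction.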

Test [11] can be described thus: qHTS Validation Assay to Find Inhibitors of Chronic Active B-Cell Receptor Signaling (AID 485345; active means well fitted curve in the direction sought with a large enough effect in the main read-out, with a control signal flat, not every such curve was filed as active). The method in brief: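 TMD8 ABC-DLBCL cells with dox-inducible green luciferase–IκBα fusion and red native luciferase; compounds 46 uM–3 nM, 4 h at 37C with doxycycline in 0.5% FBS IMDM. Green/red ratio normalized to basal and 10 uM MG-132.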
The target in test [12] is Beta-2 adrenergic receptor (Homo sapiens) (UniProt P07550). Kind of test: qHTS validation assay of beta-arrestin-biased ligands of beta2-adrenergic receptor (AID 485366). The method in brief:
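Values derive from curve-fitted %Activity of a luminescent beta-arrestin recruitment reporter; compounds tested up to 46 microM on Tango cells for 18 hr at 37 degrees C, 5% CO2.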

The nature of test [13]: Cytometry Cell-Based qHTS for Inhibitors of the mTORC1 Signaling Pathway in MEF cells (AID 2668).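 Further: Tsc2-/- p53-/- mouse embryonic fibroblasts stably re-expressing wild-type Tsc2; percent cells positive for phospho-rpS6 Ser235/236 relative to propidium iodide stain; series mostly up to about 38 µM.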 The method in brief: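 In MEFs grown in DMEM + 10% FBS, a 24 hrs compound exposure preceded imaging of phospho-rpS6 Ser235/236 by laser-scanning cytometry.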
The target of test [14] is Tumor susceptibility gene 101 protein (Homo sapiens) (UniProt Q99816). Kind of test: qHTS Validation Assay for Iinhibitors of HIV-1 Budding by Blocking the Interaction of PTAP/TSG101 (AID 485342; calls by dose curve). The essentials:
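Compound wells held the Tsg101 binding domain (10 uM) and a FITC-conjugated PTAP peptide (50 nM) in buffer at pH 7.5 containing 0.15 M NaCl and 0.01% Tween 20; polarization was recorded after 20 min, r.t.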

Test [15] in a line: qHTS Assay for Modulators of Human Peripheral Myelin Protein 22 (PMP22) Expression/Activity (AID 1967; active means well fitted curve in the direction sought with a large enough effect in the signal ratio; the % refers to the signal ratio). The method in brief: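 Engineered MSC80 cells, Pmp22-promoter green and EF-alpha red luciferase reporters; 24h compound treatment at 37 °C. Concentration-response fits on green, red and ratio signals, each overlap-corrected, with %Activity normalized to untreated wells.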

Test [16] deals with RecQ-like DNA helicase BLM (Homo sapiens) (UniProt P54132). The experiment in a line: qHTS Validation Assay for Inhibitors of Bloom's syndrome helicase (BLM) (AID 2364). The method in brief: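 BLM 50 nM in 25 mM Tris-HCl pH 8.0, 5 mM NaCl, 2 mM MgCl2, 1 mM DTT, 0.01% Tween-20, 2.5 ug/ml poly(dI-dC); 15 min cpd preinc, RT. Start: 200 nM forked DNA + 2 mM ATP (final). TAMRA read, 2 reads 2 h apart.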

The structures appear in SMILES notation. Records with an inconclusive call do not appear. The source made the active and inactive calls. Unless noted, the call rests on the fitted dose curve; in most records, active means well fitted curve in the direction sought with a large enough effect; inconclusive means small, poorly fitted or top-dose-only effect, or another doubt; inactive means no such curve, though single readings can be large; an effect the other way counts as inactive or inconclusive.

Chain of RecQ-like DNA helicase BLM (Homo sapiens) (P54132 whole entry, looked up): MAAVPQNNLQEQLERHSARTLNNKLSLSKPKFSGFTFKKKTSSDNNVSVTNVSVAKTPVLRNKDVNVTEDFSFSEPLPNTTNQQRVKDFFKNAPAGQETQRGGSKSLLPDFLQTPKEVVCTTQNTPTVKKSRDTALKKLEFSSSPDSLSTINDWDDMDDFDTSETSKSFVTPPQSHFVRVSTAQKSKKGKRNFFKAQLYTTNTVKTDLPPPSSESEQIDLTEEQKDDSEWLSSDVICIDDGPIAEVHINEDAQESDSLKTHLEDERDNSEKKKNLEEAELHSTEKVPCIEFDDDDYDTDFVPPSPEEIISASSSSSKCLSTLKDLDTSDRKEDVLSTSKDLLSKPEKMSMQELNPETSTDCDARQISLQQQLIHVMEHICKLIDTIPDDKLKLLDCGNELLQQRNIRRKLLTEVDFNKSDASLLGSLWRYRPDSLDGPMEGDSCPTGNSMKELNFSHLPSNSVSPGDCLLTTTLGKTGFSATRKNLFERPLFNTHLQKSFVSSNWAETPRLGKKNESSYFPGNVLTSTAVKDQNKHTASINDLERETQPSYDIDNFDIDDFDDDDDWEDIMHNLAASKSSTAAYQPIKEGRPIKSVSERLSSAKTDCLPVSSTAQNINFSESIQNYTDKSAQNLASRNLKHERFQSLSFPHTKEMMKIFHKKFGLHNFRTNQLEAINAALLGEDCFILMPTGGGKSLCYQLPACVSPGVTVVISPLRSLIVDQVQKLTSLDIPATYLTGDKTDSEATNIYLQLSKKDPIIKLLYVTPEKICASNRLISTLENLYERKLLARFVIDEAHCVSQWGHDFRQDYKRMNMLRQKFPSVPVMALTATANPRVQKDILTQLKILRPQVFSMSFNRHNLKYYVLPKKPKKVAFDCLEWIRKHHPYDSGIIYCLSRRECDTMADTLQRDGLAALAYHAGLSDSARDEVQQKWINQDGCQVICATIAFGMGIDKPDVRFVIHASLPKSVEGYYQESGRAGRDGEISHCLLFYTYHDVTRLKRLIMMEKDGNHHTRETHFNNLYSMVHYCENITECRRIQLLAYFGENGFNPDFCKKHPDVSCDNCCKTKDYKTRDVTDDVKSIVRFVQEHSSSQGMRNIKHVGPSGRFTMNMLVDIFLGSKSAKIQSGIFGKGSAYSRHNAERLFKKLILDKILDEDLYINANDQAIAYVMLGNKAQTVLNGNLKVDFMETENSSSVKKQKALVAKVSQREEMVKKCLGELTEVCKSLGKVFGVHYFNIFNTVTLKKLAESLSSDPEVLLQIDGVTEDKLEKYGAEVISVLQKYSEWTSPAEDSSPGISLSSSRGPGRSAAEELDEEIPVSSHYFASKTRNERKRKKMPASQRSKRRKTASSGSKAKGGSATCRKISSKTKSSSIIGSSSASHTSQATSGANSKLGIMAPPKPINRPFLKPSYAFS
Chain of DNA polymerase III PolC-type (Bacillus subtilis (strain 168)) (P13267 whole entry, looked up): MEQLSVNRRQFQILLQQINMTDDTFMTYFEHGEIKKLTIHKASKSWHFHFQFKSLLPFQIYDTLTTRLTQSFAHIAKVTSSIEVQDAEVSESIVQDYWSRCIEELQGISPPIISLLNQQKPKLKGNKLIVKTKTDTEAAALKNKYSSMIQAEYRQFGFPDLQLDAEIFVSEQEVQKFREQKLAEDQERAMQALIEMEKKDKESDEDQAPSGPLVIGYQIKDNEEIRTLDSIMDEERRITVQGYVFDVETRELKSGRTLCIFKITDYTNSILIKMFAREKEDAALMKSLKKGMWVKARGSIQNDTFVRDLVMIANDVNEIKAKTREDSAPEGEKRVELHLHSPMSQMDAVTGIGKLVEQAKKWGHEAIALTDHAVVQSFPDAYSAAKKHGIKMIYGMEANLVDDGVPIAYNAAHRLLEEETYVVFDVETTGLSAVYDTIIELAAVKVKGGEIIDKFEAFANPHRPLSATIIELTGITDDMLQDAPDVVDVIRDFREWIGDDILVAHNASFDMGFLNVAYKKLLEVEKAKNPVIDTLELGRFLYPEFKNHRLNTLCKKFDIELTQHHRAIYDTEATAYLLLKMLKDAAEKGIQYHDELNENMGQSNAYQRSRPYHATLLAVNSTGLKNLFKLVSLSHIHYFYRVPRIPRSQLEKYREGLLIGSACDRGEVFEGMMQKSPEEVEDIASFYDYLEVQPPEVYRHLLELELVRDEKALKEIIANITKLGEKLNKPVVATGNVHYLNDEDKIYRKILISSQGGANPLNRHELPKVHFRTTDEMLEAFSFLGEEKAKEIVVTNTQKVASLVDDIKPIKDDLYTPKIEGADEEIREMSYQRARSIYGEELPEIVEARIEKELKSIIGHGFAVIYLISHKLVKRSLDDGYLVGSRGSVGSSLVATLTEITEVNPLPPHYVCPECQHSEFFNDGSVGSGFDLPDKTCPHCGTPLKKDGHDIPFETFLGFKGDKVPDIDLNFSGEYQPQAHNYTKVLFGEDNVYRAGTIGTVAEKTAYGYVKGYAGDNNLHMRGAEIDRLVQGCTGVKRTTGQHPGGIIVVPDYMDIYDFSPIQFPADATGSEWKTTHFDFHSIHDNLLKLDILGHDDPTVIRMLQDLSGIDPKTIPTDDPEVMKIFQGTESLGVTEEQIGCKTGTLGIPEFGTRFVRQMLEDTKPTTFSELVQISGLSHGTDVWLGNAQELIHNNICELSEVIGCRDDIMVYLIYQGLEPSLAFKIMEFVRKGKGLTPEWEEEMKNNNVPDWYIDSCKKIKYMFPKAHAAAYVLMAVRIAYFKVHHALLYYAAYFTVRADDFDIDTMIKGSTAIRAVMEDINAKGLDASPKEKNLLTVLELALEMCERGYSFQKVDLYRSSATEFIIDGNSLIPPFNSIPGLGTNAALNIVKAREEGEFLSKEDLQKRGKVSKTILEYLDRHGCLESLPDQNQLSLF
Chain of Ubiquitin carboxyl-terminal hydrolase 2 (Homo sapiens) (O75604 whole entry, looked up): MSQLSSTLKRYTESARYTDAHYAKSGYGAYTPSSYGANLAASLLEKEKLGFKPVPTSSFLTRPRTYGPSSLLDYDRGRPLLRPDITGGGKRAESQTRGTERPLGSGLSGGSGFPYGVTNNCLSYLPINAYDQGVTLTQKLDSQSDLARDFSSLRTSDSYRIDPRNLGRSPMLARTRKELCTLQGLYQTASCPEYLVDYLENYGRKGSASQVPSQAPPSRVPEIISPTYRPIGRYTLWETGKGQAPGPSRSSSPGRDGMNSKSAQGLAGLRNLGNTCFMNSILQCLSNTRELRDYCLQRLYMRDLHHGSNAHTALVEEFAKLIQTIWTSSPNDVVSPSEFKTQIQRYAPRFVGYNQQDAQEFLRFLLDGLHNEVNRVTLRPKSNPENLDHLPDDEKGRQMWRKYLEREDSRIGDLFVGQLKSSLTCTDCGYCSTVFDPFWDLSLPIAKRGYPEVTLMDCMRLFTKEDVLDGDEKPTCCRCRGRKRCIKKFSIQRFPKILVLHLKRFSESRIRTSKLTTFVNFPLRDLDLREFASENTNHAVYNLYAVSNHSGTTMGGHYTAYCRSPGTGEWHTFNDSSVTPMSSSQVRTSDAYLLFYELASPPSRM
Chain of Tumor susceptibility gene 101 protein (Homo sapiens) (Q99816 whole entry, looked up, the tested form may be a part): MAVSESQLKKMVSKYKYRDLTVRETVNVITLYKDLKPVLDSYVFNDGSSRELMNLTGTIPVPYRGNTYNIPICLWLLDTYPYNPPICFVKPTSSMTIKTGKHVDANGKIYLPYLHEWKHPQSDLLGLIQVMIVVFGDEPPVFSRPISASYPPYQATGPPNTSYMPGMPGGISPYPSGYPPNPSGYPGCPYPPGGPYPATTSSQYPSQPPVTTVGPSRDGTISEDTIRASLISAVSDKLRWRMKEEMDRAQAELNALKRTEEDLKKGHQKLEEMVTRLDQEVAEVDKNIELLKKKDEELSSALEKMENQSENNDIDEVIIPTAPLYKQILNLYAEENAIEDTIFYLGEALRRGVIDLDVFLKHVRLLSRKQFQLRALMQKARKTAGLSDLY
Chain of Ferritin light chain (Equus caballus) (P02791 2-175 limits assumed): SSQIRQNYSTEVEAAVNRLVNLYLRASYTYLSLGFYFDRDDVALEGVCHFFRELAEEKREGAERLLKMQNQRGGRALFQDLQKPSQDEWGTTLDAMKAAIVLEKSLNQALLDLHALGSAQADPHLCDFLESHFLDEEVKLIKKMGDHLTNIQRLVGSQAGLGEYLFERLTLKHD
Chain of Beta-2 adrenergic receptor (Homo sapiens) (P07550 whole entry, looked up): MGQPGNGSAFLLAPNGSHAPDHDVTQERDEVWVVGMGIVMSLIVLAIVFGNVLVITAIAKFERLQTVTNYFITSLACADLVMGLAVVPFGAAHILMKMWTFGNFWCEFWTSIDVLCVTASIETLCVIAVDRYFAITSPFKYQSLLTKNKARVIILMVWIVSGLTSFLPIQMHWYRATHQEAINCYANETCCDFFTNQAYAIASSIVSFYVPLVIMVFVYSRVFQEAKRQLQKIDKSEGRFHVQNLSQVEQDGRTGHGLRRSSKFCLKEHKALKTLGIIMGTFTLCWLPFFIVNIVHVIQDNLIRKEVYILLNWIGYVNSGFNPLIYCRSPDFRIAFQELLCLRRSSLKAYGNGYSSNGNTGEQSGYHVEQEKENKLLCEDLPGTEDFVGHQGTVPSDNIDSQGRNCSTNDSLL

Turning to `CCN1C(=O)C=CC1=O`, the Potency entry in [1], in test [2], in [3], in test [4], in test [6] and in test [7] was “inactive” each time. The Potency result in [9] and in [10] was “inactive” throughout. Further, the outcome in test [5], in [11] and in test [12] was inactive. Also, the Potency in test [8] was 20 µM (active).

In the case of `COc1cccc(OC)c1OCCNCC1CSc2ccccc2O1` (centres undefined), the Potency in test [1] was 3.98 µM (active); in test [2] it was 12.6 µM (active). The Potency entry in test [3], in test [6], in test [7], in [8], in test [9] and in test [10] was “inactive” in each case. For the same compound, the call in test [5] and in test [12] was inactive.

With `CC1CCN=C(N)S1` (centres undefined), the Potency in test [1] was 11.2 µM (active). Further, the Potency result in test [2], in test [4], in test [6], in [7], in test [13] and in [8] was “inactive” each time. Further, the Potency result in [9] and in test [10] was “inactive” throughout. The result in [5], in test [14] and in [12] was inactive.

Take `CC1CCN(CC[C@H]2CCCN2S(=O)(=O)c2cccc(O)c2)CC1`: in test [1], the Potency is 8.91 µM (active). Besides, the Potency result in [2], in [3], in [4], in test [6], in [13] and in test [8] was “inactive” each time. For the same compound, the Potency result in test [9] and in test [10] was “inactive” each time. Also, the call in test [15], in test [5], in test [14], in test [11] and in test [12] was inactive.

`CCCC(=O)NCCc1c2n(c3ccc(OC)cc13)CCCc1ccccc1-2`: the Potency was 7.94 µM (active) in test [1] and 11.2 µM (active) in [2]. The Potency result in test [4], in [6], in test [7], in test [13], in test [9] and in [10] was “inactive” in each case. In addition, the compound was classed as inactive in test [5] and in test [14].

On to `O=c1onc2cnc3ccccc3n12`, for which the Potency result in test [1], in test [3], in test [4], in [16], in [6] and in test [7] was “inactive” throughout. For the same compound, the Potency entry in [13], in [9] and in test [10] was “inactive” each time. For the same compound, the Potency in test [2] is 5.62 µM (active). The result in test [5], in test [14] and in test [12] was inactive.

As to `CCCN(CCc1ccccc1)C1CCc2c(O)cccc2C1` (centres undefined), the Potency in [1] was 1 µM (active); in [2], 2.51 µM (active). The Potency entry in test [4], in [16], in test [6], in test [7], in test [13] and in test [8] was “inactive” each time. Moreover, the Potency result in [9] and in test [10] was “inactive” in each case. Besides, the result in [5], in test [11] and in test [12] was inactive.

In the case of `O=C1NC(=O)c2cc(Nc3ccccc3)c(Nc3ccccc3)cc21`, the Potency in test [1] is 10 µM (active); in test [2] it was 8.91 µM (active). Moreover, the Potency entry in test [3], in [6], in [7], in test [9] and in test [10] was “inactive” throughout. Moreover, the compound was classed as inactive in test [5], in test [14] and in test [12].

For `COc1cc(CC(=O)O)ccc1O`, the Potency entry in test [1], in [2], in test [4], in test [16], in test [6] and in [7] was “inactive” each time. The Potency entry in test [13], in test [8], in [9] and in [10] was “inactive” in each case. The call in test [15], in test [5], in test [14], in test [11] and in test [12] was inactive.
